Bioassay records (PubChem)
VDR inh: blocks the human vitamin D receptor; P11473; VDR-SRC2-3 peptide fluorescence polarization, 2 h; Potency, µM, actives largely listed as inhibitors; hit rate 0.93% among 400,000; AID 504847
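Two reagent solutions held at 4 deg C in the dark were dispensed, compounds pinned at 23 nl, and the mixture incubated 2 h at room temperature. Read-out: fluorescence polarization of VDR–SRC2-3 peptide binding.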
FBPA coupling cs: inhibits coupling enzyme system, counter-screen for aldolase hits; coupling enzyme system counterscreen, AmpLite Red fluorescence; activity change, negative = inhibition, % at 58.2 µM, hits read low; hit rate 0.67% among 290,000; in the data active = activity change below about -30%
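Final compound at 57.5 uM, incubated 10 min at RT with coupling enzyme reagent (glyceraldehyde-3-phosphate), then 20 min with substrate and AmpLite Red detection. Fluorescence read at 525/598 nm; tests interference with the coupling assay, not aldolase inhibition.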
USP2a inh: blocks human ubiquitin-specific protease USP2a; hit rate 0.01% among 330,000; USP2 core, Ub-CHOP2 coupled fluorogenic reporter, 485/531; O75604; Potency, µM (series often up to 38.3 µM), hits mostly inhibitors; AID 463254
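Deubiquitinase activity read as fluorescence (485/531 nm) after Ub-CHOP2 cleavage activates the enterokinase reporter on its substrate; USP2 core 10nM, Ub-CHOP2 and substrate 25nM each, 30min compound preincubation then 60min RT; data normalized to NEM, curves fitted.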
PLK1 PBD inh: blocks phosphopeptide binding to human PLK1 polo-box domain; Plk1 PBD binding of FITC phosphopeptide, fluorescence polarization; P53350; AID 720504; Potency, µM, hits mostly inhibitors; hit rate 2.8% among 360,000; note: series mostly up to about 57 µM; nearly all actives have a fitted effect of over 65% in size
Target sequence (P53350 whole entry, looked up, the tested form may be a part): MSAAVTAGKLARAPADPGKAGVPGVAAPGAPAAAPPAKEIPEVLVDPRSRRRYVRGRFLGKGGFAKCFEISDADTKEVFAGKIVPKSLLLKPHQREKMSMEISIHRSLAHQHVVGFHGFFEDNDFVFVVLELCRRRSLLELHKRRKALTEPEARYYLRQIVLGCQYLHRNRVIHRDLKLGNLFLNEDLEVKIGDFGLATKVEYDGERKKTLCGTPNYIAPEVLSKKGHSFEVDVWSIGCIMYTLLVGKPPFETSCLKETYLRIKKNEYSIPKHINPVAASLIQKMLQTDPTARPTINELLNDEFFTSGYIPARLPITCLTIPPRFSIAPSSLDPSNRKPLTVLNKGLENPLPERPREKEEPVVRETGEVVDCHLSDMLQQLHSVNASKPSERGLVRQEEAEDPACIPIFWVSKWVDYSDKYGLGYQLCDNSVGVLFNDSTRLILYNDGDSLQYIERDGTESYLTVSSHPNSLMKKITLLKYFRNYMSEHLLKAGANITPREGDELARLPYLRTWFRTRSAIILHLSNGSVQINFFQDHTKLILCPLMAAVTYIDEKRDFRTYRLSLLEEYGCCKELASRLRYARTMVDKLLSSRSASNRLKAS
USP1 inh: blocks the human USP1/UAF1 deubiquitinase complex; O94782; recombinant USP1/UAF1, Ub-Rhodamine cleavage fluorescence; Potency, µM (top dose mostly 57.1 µM), most hits filed as inhibitors; hit rate 0.23% among 390,000; AID 743255; note: nearly all actives have a fitted effect of over 60% in size
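1 nM enzyme complex + cpd, 15 min RT; start with Ub-Rho 150nM final; kinetic fluorescence ex 480/em 540, 6 reads q60 s. Buffer 50mM HEPES pH 7.8, 0.5mM EDTA, 0.1 mg/ml BSA, 1mM TCEP, 0.01% Tween-20.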
GALK inhibitor: galactokinase (human) inhibition | AID 1868 | P51570 | hit rate 0.007% among 270,000 | Purified GALK, Kinase-Glo residual ATP luminescence | Potency, µM (series often up to 57.5 µM), usual class: inhibitors
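Quantitative HTS: GALK 5 nM, ATP 35 uM, galactose 100 uM, 1 h room temperature, then luciferase-based ATP detection.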
A number is an active result; 0 = inactive; ? = inconclusive; - = no result given; ! = not confirmed by another sample. Compounds with a hit are over-represented: about 3.2% of the library has one in this group of screens. Unless noted, calls come from the whole dose curve; as a rule, active = well fitted curve in the direction sought with a large enough effect; inconclusive = small, poorly fitted or top-dose-only effect, or another doubt; inactive = no such curve, though single readings can be large; an effect the other way counts as inactive or inconclusive.

SMILES	VDR inh	FBPA coupling cs	USP2a inh	PLK1 PBD inh	USP1 inh	GALK inhibitor
O=C(O)CSc1nnc(CNc2ccc(Cl)cc2)n1Cc1ccccc1	?	0	0	26.7µM	0	0
O=C1C(Nc2ccccc2)=CC(=O)c2ncccc21	?	0	-	-	-	-
Cc1cc2c(NC(=O)Nc3ccc(C(C)(C)C)cc3)cccc2nn1	0	0	0	0	0	0
C=C1C2=CC(=O)OC(c3ccoc3)[C@]2(C)CCC1[C@]1(C)C=CC(=O)C(C)(C)C1CC(=O)OC (some centres undefined)	40µM	0	-	-	-	-
CCc1nnnn1-c1ccc([N+](=O)[O-])cc1C	0	0	0	?	0	0
CC(=O)Nc1c(OC(C)=O)ccc2c(C)cc(=O)oc12	0	0	0	?	0	0
CCn1c2ccccc2c2cc(NC(=O)c3coc(=O)c(Br)c3)ccc21	-	0	?	-	-	0
COC(=O)C(Cc1ccc(O)cc1)NC(=O)CCOc1ccc(OC)cc1 (centres undefined)	0	0	0	0	0	0
CC(C)Sc1ncc(Cl)c(C(=O)Nc2ccc(S(=O)(=O)Nc3ncccn3)cc2)n1	0	-	-	-	0	-
COC(=O)c1ccc(COc2ccc3c(c2)CCC3)o1	0	0	0	0	0	0
Cc1cc([N+](=O)[O-])c2[nH]c(C(=O)N/N=C/c3ccccc3C(=O)O)c(-c3ccccc3)c2c1	0	0	0	29.9µM	?	0
Cn1ncc(Cl)c1C(=O)N/N=C/c1cccc(OC2CSC2)c1	0	-40	0	0	0	-
CCN(CC(=O)Nc1ccc(NC(C)=O)cc1)Cc1c(O)ccc2cc(Br)ccc12	?	0	0	9.5µM	0	0
Cc1ccc(C(=O)N/C(=C\c2ccc(-c3ccccc3[N+](=O)[O-])o2)C(=O)NCCCN(C)C)cc1	0	0	0	?	28µM	-
CC(=O)CC1=NC(C)(C)Cc2ccccc21	0	0	0	0	0	0
CCC(c1nnnn1C1CCCC1)N(Cc1cccs1)Cc1cc2cc(C)ccc2[nH]c1=O (centres undefined)	0	0	0	0	0	0
Cc1cc2c(=O)n(C)c(SCC(=O)Nc3cccc(O)c3)nc2s1	0	0	0	?	0	0
S=C(NCc1ccccc1)NCc1cccc(CNC(=S)NCc2ccccc2)c1	?	0	0	27µM	0	0
CCCOc1ccc2c3c(c(=O)oc2c1)CCCC3	0	0	0	7.5µM	0	0
CCOc1cc(C(=O)N=c2sccn2C)cc(Br)c1OC	0	0	0	0	?	0
CCOC(=O)C1(c2ccccc2)SC(C(=O)OCC)(c2ccccc2)S1 (centres undefined)	-	-	-	21µM	0	-
NS(=O)(=O)c1ccc(NC(=S)N2CCN(Cc3ccc4c(c3)OCO4)CC2)cc1	0	0	0	12µM	0	0
Cc1ccc(C)c(NC(=O)CSc2ncc3c(n2)-c2ccccc2N(Cc2ccccc2C)S3(=O)=O)c1	0	-	-	-	0	-
O=C(N/N=C/c1ccc(Sc2ccccn2)o1)c1cc2ccccc2cc1O	0	0	?	0	?	0
O=c1[nH]c(CSc2cccc[n+]2[O-])nc2ccccc12	0	0	0	0	0	0
SMILES	VDR inh	FBPA coupling cs	USP2a inh	PLK1 PBD inh	USP1 inh	GALK inhibitor
CSc1ccc(CCNC(=O)CCCn2nc(C)c3sc4ccccc4c3c2=O)cc1	0	-	-	-	0	-
Cc1ccc(S(=O)(=O)N2C(=O)C(c3ccccc3)SC2=Nc2ccccc2)cc1 (centres undefined)	?	0	0	9.5µM	0	0
O=C(NNc1nc(=O)c2cccnc2s1)c1ccccc1O	0	0	0	27µM	?	0
Cc1cc(C)n(-c2nc(N(C)C)nc(N(C)C)n2)n1	0	0	0	0	0	0
Cc1cc2c(NC(=O)Nc3ccccc3)cccc2nn1	0	-41.7	0	0	0	0
O=C(O)c1cccc(-n2cccc2/C=C\[N+](=O)[O-])c1	?	0	0	27µM	0	0
O=C(Cc1ccccc1)NCc1n[nH]c(=S)n1-c1ccccc1	0	0	0	26.7µM	0	0
Cc1ccc(S(=O)(=O)NCCOc2nc(N(C)C)nc(N(C)C)n2)cc1	?	0	0	24µM	0	0
Cc1ccc(C)c(NS(=O)(=O)c2ccc(NC(=O)CSc3ccc(Cl)cc3)cc2)c1	0	0	0	24µM	0	0
Cc1ccc(NC(=O)c2cnn(-c3ccccc3)c2NC(=O)c2ccco2)cc1	0	0	0	3.36µM	0	0
Cc1ccccc1C(=O)NCCCn1ccnc1	0	0	0	0	0	0
COC(=O)CSc1nc(C)cc(C)n1	?	0	0	7.5µM	0	0
Cc1ccsc1C(=O)OCc1nc2ccsc2c(=O)[nH]1	0	-	0	0	0	-
COc1cc2c(cc1NC(=O)CN1CCN(S(=O)(=O)c3ccccc3F)CC1)oc1ccccc12	0	0	0	3.4µM	0	0
COC(=O)N1CCCCC1c1cc(C(=O)NCc2ccc(F)cc2)no1 (centres undefined)	-	-	-	0	-	-
CCc1ccc(/C=C/C(=O)C2C(=O)c3ccccc3C2=O)cc1	?	0	0	26.7µM	?	0
NC(=O)CC[C@H](NC(=O)c1ccc(F)cc1)C(=O)OCC(=O)NCc1ccc(F)cc1	70.8µM	0	0	?	0	0
Cc1ccc(S(=O)(=O)n2[nH]c(=O)c(CCO)c2C)cc1	0	0	0	0	0	0
Cc1cccc(-n2cc(-c3ccccc3)c3c(N4CCC(C)CC4)ncnc32)c1	0	-	-	-	0	-
COC1(NS(=O)(=O)c2ccc(Br)cc2)C(C)=CC(=O)C=C1C	0	0	0	6.7µM	0	0
Cn1nnnc1Sc1ncnc2scc(-c3ccc(C(F)(F)F)cc3)c12	0	-	0	-	-	-
COC(=O)c1nc(NC(=O)c2ccc(Br)cc2)n[nH]1	0	0	-	24µM	0	0
CC1CC(C)CN(C(=O)c2nn(C)c3c2CSc2ccccc2-3)C1 (centres undefined)	0	0	0	0	0	-
Cc1cc(=O)oc2c(O)c(O)ccc12	71µM!	-36	-	?	0	-
O=C(NCc1ccccc1Cl)c1ccc2c(c1)nnn2C1CCCC1	0	-	-	-	0	-
COc1ccc(NC(=O)CN2C(=O)CSC(C)C2=O)cc1 (centres undefined)	0	0	0	21µM	0	0
CC(C)c1nc(CNC(=O)CCc2nnc(-c3ccsc3)o2)cs1	0	0	0	0	0	0
Cc1ccc(-n2c(=S)[nH]c3sc4c(c3c2=O)CCC4)cc1	0	0	0	24µM	?	0
Cc1noc(C)c1COC(=O)CCN1c2ccccc2Sc2ccccc21	?	0	0	21µM	0	0
Cc1c(C(=O)Nc2cccc(C(F)(F)F)c2)sc2nc3n(c(=O)c12)CCCC3	0	-	-	-	?	-
